# Source: PubChem BioAssay (EPA / NIEHS)
# Where “and” joins values, the source holds several entries; their conditions need not be identical. Equal values may be shown once. Results filed as inconclusive are left out. Calls of active or inactive are those of the source. The calls were made as follows, unless noted: active = hit-call score of the fitted dose curve at least 0.9, where 1 is the maximum; inconclusive = response in the unintended direction; inactive = score below 0.9.
# Assays:
# [1] = Tanguay_ZF_120hpf_TRUN_legacy: (Legacy) Oregon State University Tanguay Lab 120 Hour Post-fertilization zebrafish Assay for Truncated Body (AID 2283655)
# How it was run: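 Tropical 5D wild-type embryos, dechorionated with pronase at 4 hpf, were placed singly in wells at 6 hpf and statically exposed at 28C until 120 hpf, final DMSO 0.64%. Truncated body was scored present/absent by brightfield microscopy.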
# [2] = system: Thyroperoxidase (TPO), gene 54314; assay: CCTE_Simmons_AUR_rTPO: CCTE's Amplex UltraRed Assay for Thyroperoxidase (TPO) Inhibition, Simmons Lab (AID 2283662);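 also: potency for loss of signal meaning inhibition of peroxidase activity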
# How it was run: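 Rat thyroid microsomes (5 ug protein) were incubated with test compound (8 concentrations, 5 nM–87.5 uM final, 0.5% DMSO), 25 uM Amplex UltraRed and 300 uM H2O2 in 200 mM phosphate buffer for 30 min at 37C in the dark; fluorescence read at 544/590 nm.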
# [3] = CCTE_Simmons_CellTiterGLO_HEK293T: Viability Assessment in CCTE's Assays for Thyroperoxidase (TPO) Inhibition, Simmons Lab (AID 2283665);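 also: cells exposed to compound for 24 h before readout; actives reduce ATP signal below DMSO vehicle meaning cytotoxicity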
# How it was run: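 Cytotoxicity counter-screen: human HEK293T cells in low-serum (1% FBS) medium receive test chemical, 5 nM to 87.5 uM final, for 24 h; ATP is quantified by luciferase luminescence.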
# [4] = Tanguay_ZF_120hpf_TR_legacy: (Legacy) Oregon State University Tanguay Lab 120 Hour Post-fertilization zebrafish Assay for Touch Response (AID 2283667)
# How it was run: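 Tropical 5D wild-type zebrafish embryos were exposed statically in sealed, foil-covered plates at 28C until 120 hpf, with 0.64% (vol/vol) final DMSO. Touch response was scored as present or absent; embryos that died were not scored.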
# [5] = CCTE_Padilla_ZF_144hpf_TERATOSCORE: (Legacy) CCTE's 144 Hour Post-fertilization zebrafish Assay Teratoscore, Padilla Lab (AID 2283679; active = hit-call score of the fitted dose curve at least 0.9, where 1 is the maximum; inactive = score below 0.9;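 as to AC50: zebrafish embryos with chorions exposed by immersion from 6-8 hpf to 5 dpf with daily renewal; teratogenicity score from eye scoring of death hatching and malformations at 144 hpf; higher score means more developmental defects relative to DMSO baseline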)
# How it was run: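 Larvae scored by eye at 144 hpf for death, hatching and malformations after a day in clean Hanks'. Before that, daily-renewed exposure at 80 uM (0.4% DMSO, 26C) from roughly 6-8 hpf through 5 dpf, 4 embryos per chemical.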
# [6] = Tanguay_ZF_120hpf_SWIM_legacy: (Legacy) Oregon State University Tanguay Lab 120 Hour Post-fertilization zebrafish Assay for Swim Bladder Malformation (AID 2283654);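 also: swim bladder malformation in each larva scored yes or no under brightfield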
# How it was run: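 Dechorionated Tropical 5D wild-type embryos, placed singly from 6 hpf, were statically exposed at 28C to 120 hpf with 0.64% DMSO final; swim bladder malformation was scored present/absent by brightfield microscopy, gain of signal relative to DMSO controls.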
# [7] = read-out: solute carrier (SLC10A1), SLC10A1 (gene 6554); assay: LTEA_HepaRG_SLC10A1: Life Technologies and Expression Analysis (LTEA) Assay for solute carrier (SLC10A1) using HepaRG (AID 2283657; active = hit-call score of the fitted dose curve at least 0.9, where 1 is the maximum; inactive = score below 0.9); conditions: mRNA level, 48 h; actives raise or lower the signal
# How it was run: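 Differentiated HepaRG cells were plated 48 h, then exposed in serum-free induction medium for 48 h to 8 concentrations (top 100 uM, half-log steps, 0.5% DMSO). SLC10A1 mRNA was quantified by qRT-PCR normalized to ACTB, GAPDH, POLR2A; bidirectional fit versus DMSO.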
# [8] = read-out: matrix metalloproteinase-1 (MMP1), MMP1 (gene 4312); assay: LTEA_HepaRG_MMP1: Life Technologies and Expression Analysis (LTEA) Assay for matrix metalloproteinase-1 (MMP1) using HepaRG (AID 2283658; active = hit-call score of the fitted dose curve at least 0.9, where 1 is the maximum; inactive = score below 0.9); conditions: mRNA level, 48 h; actives raise or lower the signal
# How it was run: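 Differentiated HepaRG cells, plated 48 h then switched to serum-free induction medium, were exposed in duplicate for 48 h to eight half-log concentrations up to 100 uM in 0.5% DMSO; MMP1 mRNA measured by qRT-PCR, normalized to ACTB, GAPDH, POLR2A.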
# [9] = read-out: Cytochrome P450 (CYP24A1_1), CYP24A1 (gene 1591); assay: LTEA_HepaRG_CYP24A1_1: Life Technologies and Expression Analysis (LTEA) Assay for Cytochrome P450 (CYP24A1_1) using HepaRG (AID 2283671; active = hit-call score of the fitted dose curve at least 0.9, where 1 is the maximum; inactive = score below 0.9); conditions: mRNA level, 48 h; actives raise or lower the signal
# How it was run: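 HepaRG, 48 h exposure, 8-pt half-log series from 100 uM in 0.5% DMSO, duplicates. Readout: TaqMan qRT-PCR of CYP24A1 mRNA, housekeeping-normalized (ACTB/GAPDH/POLR2A). Bidirectional curve fit vs DMSO baseline.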
# [10] = Tanguay_ZF_120hpf_NC_legacy: (Legacy) Oregon State University Tanguay Lab 120 Hour Post-fertilization zebrafish Assay for Notochord and Tail Malformation (AID 2283656)
# How it was run: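 Dechorionated 5D zebrafish, 1/well from 6 hpf; static exposure to 120 hpf, 28C, sealed, dark; final DMSO 0.64% v/v. NC scored binary (present/absent); dead embryos not scored. Fit vs DMSO baseline, gain direction.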
smiles,measurement,setting,value
CC[C@H](c1ccc(O)cc1)[C@@H](CC)c1ccc(O)cc1,outcome,[1],inactive
same,AC50,[2],4.36 µM (active)
same,AC50,[3],2.25 µM (active)
same,outcome,[4],inactive
same,AC50,[5],14.9 µM (active)
OC1CCC(C2CCCCC2)CC1 (stereo unspecified),outcome,[6],inactive
same,outcome,[1],inactive
same,AC50,[5],87.6 µM (active)
OCCC(F)(F)C(F)(F)C(F)(F)C(F)(F)C(F)(F)C(F)(F)C(F)(F)C(F)(F)F,outcome,[6],inactive
same,outcome,[1],inactive
same,outcome,[5],inactive
O=[N+]([O-])c1ccc(O)cc1,outcome,[6],inactive
same,outcome,[1],inactive
same,AC50,[5],64.4 µM (active) and 59 µM (active)
CCCOc1sc(C(=O)N2CCC(c3cc(CN)ccc3F)CC2)c(C)c1Br,outcome,[6],inactive
same,outcome,[1],inactive
same,AC50,[5],57.5 µM (active)
COC(=O)CCCCC(=O)OC,outcome,[6],inactive
same,outcome,[1],inactive
same,outcome,[4],inactive
NC(=O)N1C(=O)C(C(=O)c2cc(Cl)cs2)c2cc(F)c(Cl)cc21 (stereo unspecified),outcome,[6],inactive
same,outcome,[1],inactive
same,outcome,[4],inactive
same,AC50,[5],4.57 µM (active)
CCCOC(=O)c1ccc(O)cc1,AC50,[6],10.6 µM (active)
same,AC50,[1],32.9 µM (active)
same,AC50,[5],14.9 µM (active)
CC(O)CO (stereo unspecified),outcome,[1],inactive
same,outcome,[7],inactive
same,outcome,[8],inactive
same,outcome,[9],inactive
CCCCCCC(=O)O,outcome,[6],inactive
same,outcome,[10],inactive
same,outcome,[4],inactive
CC#C[C@]1(O)CC[C@H]2[C@@H]3CCC4=CC(=O)CCC4=C3[C@@H](c3ccc(N(C)C)cc3)C[C@@]21C,outcome,[6],inactive
same,AC50,[2],4.74 µM (active)
same,AC50,[3],17.7 µM (active)
same,AC50,[5],14.5 µM (active)
CCCCOCCO,outcome,[6],inactive
same,outcome,[5],inactive
COCC(C)O (stereo unspecified),outcome,[6],inactive
same,outcome,[1],inactive
same,outcome,[4],inactive
same,outcome,[5],inactive
OC1CCCCC1,outcome,[6],inactive
same,outcome,[1],inactive
same,outcome,[5],inactive
C[C@@H]1C[C@H]2[C@@H]3CCC4=CC(=O)C=C[C@]4(C)[C@@]3(F)[C@@H](O)C[C@]2(C)[C@@]1(O)C(=O)COP(=O)(O)O,outcome,[6],inactive
same,outcome,[1],inactive
same,outcome,[4],inactive
same,outcome,[5],inactive
